Bioassay records as filed in PubChem BioAssay.
In the library only some 7.3% were active in any assay of this set; here they are far more common.
NPC1 promoter act = activators of NPC1 promoter. Potency, µM (highest dose often 9.22 µM), for the others: at the top dose activation, most hits filed as activators. 320,000 tested, 2.4% active. AID 485313. Huh7 NPC1 promoter luciferase reporter, 24 h; note: % of control where 0% means no effect; nearly all actives have a fitted effect of over 60% in size
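Luciferase expression driven by the NPC1 promoter was measured in stably transfected Huh7 cells after a 24 h compound incubation, using a luciferase reagent and a luminescence read.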
KinaseGlo FLuc = blocks Kinase-Glo luciferase, a counter-screen artifact; Potency, µM (titrated, usually from 38.3 µM), for the others: top-dose activity change, negative = inhibition, usual class: inhibitors; Q27757; 200,000 tested, 0.28% active; AID 1379; Kinase-Glo luciferase, ATP luminescence, 8 min; note: % is set by controls: 0 for no effect and ±100 for the full control effect; nearly all actives have a fitted effect of over 60% in size
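Recombinant Kinase-Glo luciferase, 10 uM ATP (linear range), luciferin; imidazole pH 7.2 / KCl / MgCl2 / Tween / BSA buffer; 8 min RT; luminescence.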
Rab9 promoter act = Rab9 promoter activation. Huh7 Rab9 promoter-luciferase reporter, luminescence, 24 h. Potency, µM (doses to about 9.22 µM), without a hit: at the highest dose activation, negative = inhibition, actives largely listed as activators. AID 485297. 320,000 tested, 2.8% active; note: % of control where 0% means no effect; nearly all actives have a fitted effect of over 60% in size
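Promoter activation is measured as luciferase luminescence in Huh7 cells stably transfected with a Rab9 promoter–luciferase construct, following 24 h compound exposure at 37 °C and 10 min reagent incubation at ambient temperature.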
FLuc modulator = counter-screen for miR-21 project: firefly luciferase inhibitors or activators; P08659; 360,000 tested, 6.9% active; purified FLuc, Km substrates, luminescence inhibition; Potency, µM (top dose mostly 57.5 µM), for the others: at the highest dose activity change, negative = inhibition, usual class: inhibitors;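 note: plate controls were vehicle for no effect and reference inhibitor for full effect; nearly all actives have a fitted effect of over 55% in size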
Target sequence (P08659 whole entry, looked up): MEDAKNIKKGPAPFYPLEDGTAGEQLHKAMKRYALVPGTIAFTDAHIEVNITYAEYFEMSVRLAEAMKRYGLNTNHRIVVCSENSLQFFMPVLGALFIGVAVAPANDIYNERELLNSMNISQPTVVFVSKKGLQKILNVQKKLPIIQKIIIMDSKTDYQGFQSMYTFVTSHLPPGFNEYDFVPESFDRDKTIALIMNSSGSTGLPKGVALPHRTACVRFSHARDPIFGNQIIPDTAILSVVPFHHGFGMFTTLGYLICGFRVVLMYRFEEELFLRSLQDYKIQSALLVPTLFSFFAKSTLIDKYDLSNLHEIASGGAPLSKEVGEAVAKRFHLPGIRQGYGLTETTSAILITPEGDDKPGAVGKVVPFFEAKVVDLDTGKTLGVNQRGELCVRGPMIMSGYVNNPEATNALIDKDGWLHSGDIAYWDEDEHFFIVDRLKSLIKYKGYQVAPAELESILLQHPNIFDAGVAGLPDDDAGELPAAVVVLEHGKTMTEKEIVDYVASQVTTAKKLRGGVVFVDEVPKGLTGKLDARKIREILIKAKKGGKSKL
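Biochemical qHTS of compounds, final roughly 60 µM downward over six points, against 10 nM purified firefly luciferase using Km concentrations of substrates (10 uM D-luciferin, 10 uM ATP) in Tris acetate pH 7.5 buffer; luminescence output.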
SMN2 splice enh = SMN2 splice variant enhancement; HEK293 SMN2-luciferase splicing reporter, luminescence, 30-36 h; Potency, µM (doses to about 46.1 µM), for the others: at the highest dose activity change, positive = activation, actives largely listed as activators; 210,000 tested, 2.8% active; note: % of control where 0% means no effect; nearly all actives have a fitted effect of over 55% in size
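HEK293 cells carry an SMN2 minigene-luciferase reporter in which exon 7 inclusion puts luciferase in frame. Cells were seeded at 2000 cells/well, attached for 10-12 hours, then exposed to compounds for 30-36 hours at 37C before ONE-Glo luminescence.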
* marks the source's active call; other numbers are inactive results; ? = inconclusive; / = no result given; [ ] = remark or other dose. Calls come from the whole dose curve; as a rule, active = well fitted curve in the direction sought with a large enough effect; inconclusive = small, poorly fitted or top-dose-only effect, or another doubt; inactive = no such curve, though single readings can be large; an effect the other way counts as inactive or inconclusive. Potency is the fitted concentration of half-maximal effect.

SMILES	NPC1 promoter act	KinaseGlo FLuc	Rab9 promoter act	FLuc modulator	SMN2 splice enh
COc1cc(/C=N/Nc2nc(-c3ccc(S(=O)(=O)N(C)C)cc3)cs2)ccc1O	-10%	/	-9%	3.4µM*	/
CCc1ccc(NC(=O)COc2ccc3c(c2)OCO3)cc1	27%	/	14%	27µM*	/
Clc1cccc(N2CCN(c3ncnc4c3nc3n4CCCCC3)CC2)c1	/	/	/	-9%	-24%
CCOc1ccccc1NC(=O)CN(CCc1ccccc1)S(=O)(=O)c1ccc(C)cc1	/	/	/	-6%	-10%
Cc1ccc(OCc2cc(C(=O)N3CCN(C4CCCCC4)CC3)no2)cc1C	25%	/	29%	?	/
Cc1csc(NC(=O)CSc2nnc(C)c(=O)n2N)n1	1%	-1%	-2%	-3%	15%
COC(=O)c1c(C)[nH]c(C(=O)/C=C/c2ccccc2F)c1C	1.3µM*	/	1µM*	0.3µM*	/
CCC(=O)Nc1cccc(NC(=O)c2ccc3c(c2)OCCO3)c1	?	-9%	?	17µM*	13µM*
Cc1c(CCC(=O)NCCc2ccc(Cl)cc2)c(=O)oc2c(C)c(O)ccc12	/	/	/	4%	-47%
CCOCCOC(=O)c1ccc2c(c1)N(Cc1ccccc1C#N)C(=O)c1ccccc1S2(=O)=O	/	/	/	5%	/
COc1cc(NC(=O)c2cc3sccc3n2C)cc(OC)c1	-1%	-3%	12%	8.5µM*	13µM*
CC(=O)Oc1ccc(-c2nc3ccccc3c(=O)o2)cc1	-5%	/	1%	9.5µM*	/
Nc1cc(=O)nc(SCC(=O)Nc2ccc(F)cc2)n1-c1ccc(Cl)cc1	/	/	/	-3%	3%
Cc1ccc(C(=O)CNc2ccccc2C)cc1	17%	-5%	24%	6µM*	-3%
COc1ccccc1OCCNC(=O)c1cccc(S(=O)(=O)N2CCN(C)CC2)c1	-4%	/	1%	13µM*	/
COc1cc(/C=N/NC(=O)CC23CC4CC(CC(C4)C2)C3)cc(Br)c1OCC(=O)N(C)C	-2%	0%	-7%	?	-25%
Cc1ccc(/C=C/c2nc3ccccc3n2S(=O)(=O)c2cccc(Cl)c2)cc1	/	/	/	0.67µM*	/
COc1ccc(-c2n[nH]c(=S)n2/N=C/C=C/c2ccccc2OC)cc1	-4%	1%	-3%	-13%	25%
O=[N+]([O-])c1ccc(N=NNc2ccccc2)cc1	26%	-1%	?	?	16µM*
C=CC(C1=CC(=O)C(OC)=CC1=O)c1ccccc1 (configuration not stated)	/	-4%	/	/	1%
CC(C)CN1C(=O)c2ccc(C(=O)Nc3ccccn3)cc2C1=O	?	-3%	?	2.7µM*	-5%
Cc1nc(NCc2ccccc2)sc1C(=O)Nc1ccccc1	?	-4%	?	-16%	?
CCCC1=NN2C(=N)/C(=C\c3cc(C)n(Cc4ccccc4)c3C)C(=O)N=C2S1	0%	/	-6%	?	/
CCN(Cc1ccccc1)c1ncnc2c1nnn2C	/	/	/	-8%	/
Cc1cc(=O)[nH]c(SCC(=O)Nc2nnc(SCc3ccccc3)s2)n1	-6%	0%	-1%	13µM*	-26%
SMILES	NPC1 promoter act	KinaseGlo FLuc	Rab9 promoter act	FLuc modulator	SMN2 splice enh
CCn1cc(C(=O)NCCc2ccccc2)c(=O)c2cc(S(=O)(=O)N(C)C3CCCCC3)ccc21	/	/	/	-8%	1%
Cc1c(C(=O)Nc2ccc(N3CCOCC3)cc2)oc2ccccc12	4µM*	-5%	4.5µM*	1.9µM*	29%
Cc1c(-c2nc(-c3ccncc3)no2)cccc1[N+](=O)[O-]	26%	/	22%	-15%	/
CCOc1ccccc1NC(=O)CSc1c(C)cnc2c1c(=O)n(C)c(=O)n2C	/	/	/	-7%	/
O=C(NCCc1ccccc1)c1ccccc1Cl	0.35µM*	/	0.45µM*	1.9µM*	/
COCCCN1C(=O)c2ccc(C(=O)Nc3ccccc3OC)cc2C1=O	-2%	-4%	-1%	-11%	20%
O=C(NCc1ccccn1)C(=O)N/N=C/c1ccc2c(c1)OCO2	-2%	-3%	10%	17µM*	/
OC(Cc1ccccc1)(Cc1ccccc1)c1ccccc1	/	-6%[7.66 µM]	/	/	-7%[9.22 µM]
COc1ccc(/C=C2/SC(=S)N(CCCC(=O)Nc3cccc(O)c3)C2=O)cc1	-4%	/	-7%	13µM*	/
C=CCOc1c(OC)cc(/C=N/Nc2cccc(C(=O)O)c2)c(Br)c1Br	2.5µM*	0%	3.2µM*	?	14µM*
CCc1ccc(NCc2nc(-c3ccccc3)no2)cc1	0%	1%	13%	?	28%
CCCCOc1ccc(C(=O)NCCS(=O)(=O)N2CCN(c3ccccc3OC)CC2)cc1	/	/	/	-14%	/
O=C1c2ccccc2NC(c2cccc([N+](=O)[O-])c2)N1CCc1ccccc1 (configuration not stated)	?	/	?	19µM*	/
O=C(Nc1cccnc1)c1ccc(-c2ccccc2)cc1	?	-4%	?	2.4µM*	-2%
COC(=O)c1ccn(-c2nc(-c3ccc(Cl)cc3)cc(C(F)(F)F)n2)n1	/	/	/	-7%	-13%
COCCCNc1ncnc2c1cnn2-c1ccc(F)cc1	/	/	/	11µM*	/
CC(C)Oc1ccc(C(=O)NC2CCS(=O)(=O)C2)cc1 (configuration not stated)	-3%	0%	5%	4%	-6%
COc1ccc(-c2nc(-c3cccc(C(F)(F)F)c3)no2)cc1OC	1%	-8%	3%	-17%	-26%
CCOC(=O)N1CCN(C(=O)CSc2nnc(-c3ccc(C(C)(C)C)cc3)o2)CC1	-1%	5%	-1%	3.4µM*	-12%
COc1ccc(-c2cc3nc(C)c(CCC(=O)Nc4cccc(C(F)(F)F)c4)c(C)n3n2)c(OC)c1	/	/	/	-3%	-1%
Cc1ccc(-c2cc(C(=O)NCc3cccs3)no2)cc1	?	2%	2µM*	-10%	22%
Cc1cc(O)c(C=Nc2ccc(N3CCOCC3)cc2)c(C)c1Cl	0%	/	5%	4.8µM*	/
CN1C(=O)C(CC(=O)O)S/C1=N\N=C\c1ccc(O)cc1O (configuration not stated)	-14%	/	3%	15µM*	/
Cc1cccc(N=Nc2c(C)nn(-c3ccccc3)c2N)c1C	24%	4%	?	13µM*	?
COc1ccc(NC(=O)CSc2cn(CCNC(=O)c3ccc(OC)cc3)c3ccccc23)cc1	/	/	/	?	-28%
SMILES	NPC1 promoter act	KinaseGlo FLuc	Rab9 promoter act	FLuc modulator	SMN2 splice enh
O=C(Nc1cccnc1)c1ccc(NC(=O)c2ccco2)cc1	10%	1%	2%	-1%[2.3 µM]	/
CCOC(=O)c1cnn(C(=O)c2ccccc2)c1N	-1%	-27%	4%	19µM*	-8%
CCc1ccc(NCc2nc3ccccc3c(=O)[nH]2)cc1	?	4%	2.8µM*	11µM*	10µM*
COc1ccc(/C(N)=N/OC(=O)c2cc(-c3ccccc3)nc3ccccc23)cc1	2%	-10%	-1%	?	-16%
COc1cc(/C=C/C(=O)c2cccs2)cc(OC)c1OC	/	-4%	/	/	/
Cc1ccc(C(=O)Cn2nnc3ccccc32)cc1	1.4µM*	-3%	1.6µM*	5.4µM*	?
C(=Nc1ccc(Nc2ccccc2)cc1)c1ccc2ccccc2c1	-12%	-1%	-2%	?	22%
CC(C)CNC(=O)c1c(-c2ccccc2)c(-c2ccccc2)nn(C)c1=O	/	/	/	3%	5%
